Source: PubChem BioAssay (NCI)
This is part of a sample that, as a whole, favours compounds with a hit. Of some 79,000 tested, about 15% had one in any assay. Calls of active or inactive are those of the source. Cut-off read from the data, not from the text of the source: active = growth inhibition above about 70%; inactive = the rest.

Key:
[1] = NCI Yeast Anticancer Drug Screen. Data for the mec2-1 strain (AID 157); details: S. cerevisiae mec2-1 strain, hits give high values
Procedure, shortened: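 Each compound was tested on mec2-1 yeast, a strain altered in DNA damage repair or cell cycle control. Growth inhibition is reported relative to vehicle.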

[2] = NCI Yeast Anticancer Drug Screen. Data for the rad14 strain (AID 159);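 note: 0% = growth of vehicle-treated control cultures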; details: S. cerevisiae rad14 strain growth inhibition, hits give high values
Procedure, shortened: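 Inhibition of growth is reported for a repair-deficient yeast mutant following compound treatment, calculated relative to cultures that received vehicle.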

[3] = NCI Yeast Anticancer Drug Screen. Data for the sgs1 mgt1 strain (AID 161);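 note: 0% = growth of cultures given vehicle only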; details: S. cerevisiae sgs1 mgt1 strain, hits give high values
Procedure, shortened: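 Genetically altered yeast, compound exposure, growth inhibition relative to vehicle.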

[4] = NCI Yeast Anticancer Drug Screen. Data for the cln2 rad14 strain (AID 165);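 note: 0% = growth equal to vehicle treated cultures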; details: S. cerevisiae cln2 rad14 strain, hits give high values
Procedure, shortened: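 Test compounds were added to cln2 rad14 yeast cultures; inhibition of growth was then determined by comparison with vehicle treatment.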

[5] = NCI Yeast Anticancer Drug Screen. Data for the bub3 strain (AID 167); details: S. cerevisiae bub3 mutant strain, hits give high values
Procedure, shortened: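 Mutant yeast screening strain plus compound; vehicle-treated cultures serve as the 0% inhibition reference.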

[6] = NCI Yeast Anticancer Drug Screen. Data for the wt2 strain (AID 169); details: S. cerevisiae wt2 strain growth inhibition, hits give high values
Procedure, shortened: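 The panel's yeast strains carry defined changes in DNA repair or cell cycle genes. Each strain is grown with compound, and growth loss is scored relative to vehicle.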

[7] = NCI Yeast Anticancer Drug Screen. Data for the mlh1 strain (AID 171);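 note: 0% = growth of vehicle-treated control cultures of the same strain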; details: S. cerevisiae mlh1 strain growth inhibition, hits give high values
Procedure, shortened: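 Inhibition values reflect reduced yeast growth in the presence of compound, referenced to vehicle controls, using a strain chosen for its alteration in DNA repair or cell cycle control.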

[8] = NCI Yeast Anticancer Drug Screen. Data for the sgs1 strain (AID 173);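 note: 0% = growth of vehicle-only control cultures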; details: S. cerevisiae sgs1 mutant, hits give high values
Procedure, shortened: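 Vehicle-treated cultures served as reference for growth inhibition of a yeast strain altered in DNA damage repair or cell cycle control after compound exposure.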

[9] = NCI Yeast Anticancer Drug Screen. Data for the mlh1 rad18 strain (AID 175); details: S. cerevisiae mlh1 rad18 strain growth inhibition, hits give high values
Procedure, shortened: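 Inhibition values reflect reduced growth of mutant yeast versus vehicle-treated controls following compound exposure; the mutations affect DNA damage repair.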

[10] = NCI Yeast Anticancer Drug Screen. Data for the rad18 strain (AID 177); details: S. cerevisiae rad18 mutant growth inhibition, hits give high values
Procedure, shortened: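 Steps: expose repair-mutant yeast to compound; measure growth; express as inhibition relative to vehicle control.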

[11] = NCI Yeast Anticancer Drug Screen. Data for the rad52 strain (AID 147);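 note: 0% = growth of vehicle-treated control cultures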; details: S. cerevisiae rad52 mutant growth inhibition, hits give high values
Procedure, shortened: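 Inhibition of yeast growth, referenced to vehicle controls, was the measured output for a strain with defective DNA damage repair.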

[12] = NCI Yeast Anticancer Drug Screen. Data for the wt1 strain (AID 149);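 note: 0% = growth of vehicle-treated wt1 cultures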; details: S. cerevisiae wt1 strain (SPY 50644) growth inhibition, hits give high values
Procedure, shortened: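 Each compound is tested on wt1 yeast and the loss of growth versus vehicle gives the inhibition value.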

[13] = NCI Yeast Anticancer Drug Screen. Data for the rad50EPP+ strain (AID 151);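 note: 0% = growth of vehicle-treated control cultures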; details: S. cerevisiae rad50 mutant strain, hits give high values
Procedure, shortened: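 Genetically defined yeast (rad50EPP+, DNA damage repair alteration) is grown with compound, and inhibition of growth is expressed relative to vehicle-treated controls.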

[14] = NCI Yeast Anticancer Drug Screen. Data for the rad50 strain (AID 155);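 note: 0% = growth of vehicle-only cultures of the same strain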; details: S. cerevisiae rad50 strain growth inhibition, hits give high values
Procedure, shortened: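 Vehicle-treated cultures provide the reference for the growth inhibition reported for compound-exposed, repair-deficient yeast.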

[15] = NCI Yeast Anticancer Drug Screen. Data for the CLN2oe strain (AID 163);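 note: 0% = growth of vehicle-only control cultures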; details: S. cerevisiae CLN2oe strain, hits give high values
Procedure, shortened: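 First, the altered yeast strain was treated with each compound; second, its growth was measured; finally, inhibition was derived by comparison with vehicle controls.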

[16] = at 5.0 µM (retest, dose inferred, filed as 0.5)
[17] = at 50.0 µM (retest, dose inferred, filed as 5.0)

Measured: growth inhibition

O=[N+]([O-])c1cc(Cl)cnc1Br
active: [1]; at 100.0 µM 88% | [8]; at 100.0 µM 82% | [10]; at 100.0 µM 87%
inactive: [2]; at 1.2 µM 4% | [2]; at 3.7 µM 1% | [2]; at 11.0 µM 10% | [2]; at 33.0 µM 14% | [2]; at 100.0 µM 31% | [3]; [16] -50% | [3]; [17] -19% | [3]; at 50.0 µM 8.35% | [4]; [16] -56% | [4]; [17] -74% | [4]; at 50.0 µM 3.2% | [5]; at 1.2 µM -8% | [5]; at 3.7 µM -10% | [5]; [16] -74% | [5]; at 11.0 µM -6% | [5]; at 33.0 µM -2% | [5]; [17] -70% | [5]; at 50.0 µM -8.3% | [5]; at 100.0 µM 30% | [6]; at 1.2 µM 0% | [6]; at 3.7 µM 1% | [6]; at 11.0 µM 2% | [6]; at 33.0 µM 5% | [6]; at 100.0 µM 20% | [7]; at 1.2 µM 6% | [7]; at 3.7 µM 8% | [7]; at 11.0 µM 6% | [7]; at 33.0 µM 12% | [7]; at 100.0 µM 27% | [8]; at 1.2 µM 14% | [8]; at 3.7 µM 25% | [8]; at 11.0 µM 30% | [8]; at 33.0 µM 40% | [9]; [16] -109% | [9]; [17] -48% | [9]; at 50.0 µM 28.1% | [10]; at 1.2 µM 6% | [10]; at 3.7 µM 10% | [10]; at 11.0 µM 18% | [10]; at 33.0 µM 35%

CCO/C(C)=C(/C#N)C(N)=S
inactive: [11]; at 1.2 µM -1% | [11]; at 3.7 µM -1% | [11]; at 11.0 µM -1% | [11]; at 33.0 µM -2% | [11]; at 100.0 µM 3% | [12]; at 1.2 µM -1% | [12]; at 3.7 µM -2% | [12]; at 11.0 µM 0% | [12]; at 33.0 µM 0% | [12]; at 100.0 µM 1% | [13]; at 1.2 µM -3% | [13]; at 3.7 µM -6% | [13]; at 11.0 µM -11% | [13]; at 33.0 µM -16% | [13]; at 100.0 µM 2% | [14]; at 1.2 µM 1% | [14]; at 3.7 µM -1% | [14]; [16] 13% | [14]; at 11.0 µM -1% | [14]; at 33.0 µM 0% | [14]; [17] 67% | [14]; at 50.0 µM 60% | [14]; at 100.0 µM 2% | [1]; at 1.2 µM -2% | [1]; at 3.7 µM 1% | [1]; [16] 3% | [1]; at 11.0 µM -1% | [1]; at 33.0 µM -1% | [1]; [17] 2% | [1]; at 50.0 µM 35.5% | [1]; at 100.0 µM 1% | [3]; [16] -9% | [3]; at 50.0 µM 40.3% | [15]; at 1.2 µM -3% | [15]; at 3.7 µM -4% | [15]; at 11.0 µM -1% | [15]; at 33.0 µM -8% | [15]; at 100.0 µM -11% | [4]; [16] 5% | [4]; [17] 21% | [5]; at 1.2 µM -4% | [5]; at 3.7 µM -3% | [5]; [16] 4% | [5]; at 11.0 µM -3% | [5]; at 33.0 µM -7% | [5]; at 100.0 µM -4% | [7]; at 1.2 µM -2% | [7]; at 3.7 µM -3% | [7]; at 11.0 µM -1% | [7]; at 33.0 µM -3% | [7]; at 100.0 µM 0% | [8]; at 1.2 µM -1% | [8]; at 3.7 µM 3% | [8]; at 11.0 µM 1% | [8]; at 33.0 µM 3% | [8]; at 100.0 µM 6% | [9]; [16] 3% | [9]; at 50.0 µM 42.9% | [10]; at 1.2 µM 0% | [10]; at 3.7 µM -1% | [10]; at 11.0 µM 7% | [10]; at 33.0 µM -1% | [10]; at 100.0 µM 4%
active: [3]; [17] 73% | [4]; at 50.0 µM 85.3% | [5]; [17] 70% | [5]; at 50.0 µM 74.7% | [9]; [17] 84%
